CYP2C19 activ: cytochrome P450 2C19 (human) activation; P33261; recombinant CYP2C19, luciferin-H EGE luminescence; stronger effect = higher value; 0 = fully inhibited enzyme, 1 = untreated enzyme; activation factor at 5 µM; 96,000 tested, under 10 active; AID 1025;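 active = activation factor of at least 2 at 5 µM in the primary screen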;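 note: 0 = wells with 2.5 mM tranylcypromine and 1 = vehicle-only wells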
Target sequence (P33261 whole entry, looked up): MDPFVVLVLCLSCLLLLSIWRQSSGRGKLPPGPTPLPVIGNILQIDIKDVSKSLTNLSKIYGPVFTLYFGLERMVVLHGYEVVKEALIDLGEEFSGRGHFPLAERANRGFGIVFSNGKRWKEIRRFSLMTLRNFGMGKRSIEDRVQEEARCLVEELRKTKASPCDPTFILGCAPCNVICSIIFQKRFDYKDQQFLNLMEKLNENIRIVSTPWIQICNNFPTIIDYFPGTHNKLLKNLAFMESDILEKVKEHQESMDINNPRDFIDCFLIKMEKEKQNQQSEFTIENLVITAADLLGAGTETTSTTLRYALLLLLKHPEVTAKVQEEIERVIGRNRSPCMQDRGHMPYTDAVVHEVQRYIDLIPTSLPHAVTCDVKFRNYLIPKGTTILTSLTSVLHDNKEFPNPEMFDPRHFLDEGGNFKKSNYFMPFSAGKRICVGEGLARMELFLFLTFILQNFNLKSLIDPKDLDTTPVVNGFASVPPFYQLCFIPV
Plk1 PBD FP: inhibitors of human Plk1 polo box domain binding; P53350; Plk1 PBD phosphopeptide binding, fluorescence polarization; inhibition, %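 (tested at about 20 µM)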; actives 0.13% (n = 97,000); AID 693; in the data active = inhibition above about 34%, passing the limit was not always enough
PLK1 kinase inh: blocks human PLK1 kinase activity; P53350; recombinant PLK1 kinase, TR-FRET peptide phosphorylation; inhibition, % at 10 µM; actives 0.53% (n = 97,000); AID 619;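 active = inhibition of 50% or more in the single-concentration screen; inactive = inhibition below 50%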;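 note: 0% = DMSO max control and 100% = H-89 dihydrochloride min control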
CYP2C9 inh: human CYP2C9 inhibition. inhibition, % at 5 µM. CYP2C9 Supersomes, luciferin-H conversion, luminescence. actives 20% (n = 96,000);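 active = blocking of liver enzyme CYP2C9 beyond about 50% at 5 µM, limit read from the data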
CYP2C19 inh: inhibitors of human CYP2C19; P33261; CYP2C19 Supersomes, luciferin-H EGE luminescence, 30 min; inhibition, % at 5 µM; actives 21% (n = 96,000); AID 778;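 active = CYP2C19 inhibition above a set limit at 5 µM in the primary screen, cut at about 50% in these data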;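 note: plate controls were negative control wells for no effect and 2.5 mM tranylcypromine positive control for full effect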
CYP2C9 activ: CYP2C9 (human) activation | activation factor at 5 µM | actives 1.4% (n = 96,000) | recombinant CYP2C9, luciferin-H conversion, luminescence; stronger effect = higher value; factor 1 = untreated enzyme, 0 = blocked;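 active = activation factor of 2 or more for CYP2C9 at a 5 µM dose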;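 note: 0 = sulfaphenazole-blocked wells and 1 = vehicle-only wells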
* = called active by the depositor; . = no result shown. Sampled rows, rich in hits. Any-hit rate of the full collection: about 28%.

SMILES	CYP2C19 activ	Plk1 PBD FP	PLK1 kinase inh	CYP2C9 inh	CYP2C19 inh	CYP2C9 activ
CN(c1cccc(NC(=O)Cc2ccccc2)c1)S(C)(=O)=O	0.7	8	-9	15	31	0.8
CCCNC(=O)C1CCN(S(=O)(=O)c2ccc(-c3nn[nH]n3)cc2)CC1	0.6	4	-8	83*	41	0.2
COc1ccc(-c2cc3nc(C)c(CCC(=O)NCc4ccco4)c(C)n3n2)c(OC)c1	.	1	-14	.	.	.
Cc1ccc(C(=O)Nc2ccc(S(=O)(=O)N3CCN(C)CC3)cc2)o1	1	.	.	30	4	0.7
O=C(CSc1ccc(Cl)cc1)N1CCC(c2nc3ccccc3s2)CC1	0.8	-27	-13	54*	25	0.5
Cc1ccc(C(C(=O)NCc2ccco2)N(CCc2ccccc2)C(=O)Cn2nnc3ccccc32)o1 (centres undefined)	0.9	.	.	11	14	0.9
CCCCn1nnnc1SCC(=O)Nc1ccc(N(C)C)cc1	0.5	-9	-9	21	53*	0.8
O=C(CN1CCC(C(=O)c2ccc(Cl)cc2)CC1)Nc1ccc2c(c1)OCCO2	0.7	-21	-4	58*	29	0.4
O=C(CCCCCN1C(=O)C2C3C=CC(C3)C2C1=O)Nc1nccs1 (centres undefined)	1.1	-9	62*	22	-8	0.8
CCn1c(SCC(=O)Nc2cccc(NC(C)=O)c2)nnc1C(C)C	1.1	24	-3	-22	-13	1.2
O=C(O)c1cc2nc(C3CC3)cc(C(F)(F)F)n2n1	1.1	41	-9	-13	-9	1.1
Nn1c(SCC(=O)Nc2ccc(F)cc2)nnc1-c1cccnc1	0.7	15	0	36	29	0.6
CCCC(=O)NNc1cc(=O)c2c(=O)n(C)c(=O)n(C)c2[nH]1	1.1	1	-11	-9	-12	1.1
O=C(Nc1ccccc1C(=O)N1CCOCC1)c1cccc(S(=O)(=O)N2CCCC2)c1	1.1	-5	-6	3	-9	1
COc1ccc(C(=O)c2sc(Nc3cccc(OC)c3)c(C(=O)Nc3cccc(C)c3C)c2N)cc1	0.6	14	-13	52*	40	0.5
O=C(/C=C\Nc1ccccn1)c1ccc(Cl)cc1	0.8	-21	-4	-24	24	1.2
CC(C)CC1C(C#N)=C(N)Oc2n[nH]c(-c3cccs3)c21 (centres undefined)	0.3	14	-7	22	67*	0.8
CN(C)c1ccnc(-n2cccc2/C=N/OCc2ccc(F)cc2Cl)c1C#N	0	-9	-12	96*	98*	0
CCOC(=O)c1nnn(-c2nonc2N)c1CSc1ccc(C)cc1	0.2	13	2	51*	79*	0.5
CCCC(=O)N1CCN(c2ccc([N+](=O)[O-])c(NC(C)c3ccccc3)c2)CC1 (centres undefined)	0.4	-5	-10	70*	63*	0.3
N#C/C=C1/NC(=O)c2ccccc2S1	0.9	.	.	62*	9	0.4
N#Cc1ccccc1NC(=O)Nc1cccs1	1.2	-15	1	-25	-22	1.2
CCOC(=O)C1Cc2ccccc2C(=O)O1 (centres undefined)	0.8	11	7	4	22	1
C=CCNC(=S)NNC(=O)c1cccn(Cc2cccc(Cl)c2)c1=O	0.9	-4	-7	8	9	0.9
CC(C)CCN1CCNC(=O)C1CC(=O)Nc1ccc(F)cc1 (centres undefined)	0.6	3	-13	7	37	0.9
SMILES	CYP2C19 activ	Plk1 PBD FP	PLK1 kinase inh	CYP2C9 inh	CYP2C19 inh	CYP2C9 activ
CCCCNc1nnc(SCC(=O)N2CCN(S(=O)(=O)c3ccc4ccccc4c3)CC2)s1	0.2	38	-10	87*	79*	0.1
COc1ccc(N=C2SC(CC(=O)Nc3ccccc3)C(=O)N2CC2CCCO2)cc1 (centres undefined)	0.5	12	-12	73*	47	0.3
Cc1ccc(CC2CC(=O)N(c3ccc(Cl)cn3)C2=O)cc1 (centres undefined)	0.4	-4	-10	39	58*	0.6
CCOC(=O)c1c(NS(=O)(=O)Cc2ccccc2)sc2c1CCCC2	0	8	-1	95*	99*	0
CCOC(=O)N1CCC(N2C(=O)c3ccccc3C2Nc2ccccc2C)CC1 (centres undefined)	0.4	-11	-3	80*	65*	0.2
CN(C)S(=O)(=O)c1ccc(NC(=O)N2CCN(c3ccccc3Cl)CC2)cc1	1	-39	-6	-5	-1	1
CC(=O)N1CCc2cc(NS(=O)(=O)c3cccs3)ccc21	0.4	-8	1	89*	62*	0.1

Source: PubChem
